Each structure is given as a SMILES string. This is part of a sample that, as a whole, favours compounds with a hit. Of some 79,000 tested, about 15% had one in any assay. Unmarked numbers belong to inactive results. Active and inactive are the calls of the source. Rule as the data show it: active = growth inhibition above about 70%; inactive = the rest.

The first assay in a line: NCI Yeast Anticancer Drug Screen. Data for the bub3 strain (AID 167). Particulars: S. cerevisiae bub3 mutant strain, at 50.0 µM, stronger effect = higher value. The gist of the method:
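In this screen, a yeast mutant lacking normal mitotic checkpoint function is challenged with compound. Relative growth versus vehicle gives the inhibition value.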
Turning to `Cc1c(C)c2cc(Br)ccc2[nH]c1=O`, the growth inhibition was 6.7%.
Still for that read-out and setting: next, `Nc1ccccc1SC(CC(=O)c1ccccc1)c1cccc([N+](=O)[O-])c1` (configuration not stated): -17.9%; `COc1cc(/C=N\N=C(/C)c2ccc(C)cc2C)cc(OC)c1OC`: 24.9%; `COC(=O)CCC(=O)CN1C(=O)c2ccccc2C1=O`: 14.1%.
On the same count and under the same terms, next, `C[N+](C)(Cc1cccc(Cl)c1)c1nnn[n-]1`: -7.4%; `COc1ccc(C(=O)/C=C/c2c[nH]c3ccccc23)c(O)c1`: 9.9%; `COc1ccccc1/C=N/Nc1ccc([N+](=O)[O-])cc1[N+](=O)[O-]`: 16.8%.
The same measure, in the same setting: then `O=C(OCc1ccccc1)c1ccccc1`, with 28.1%; and `CCCCCCCCN1COC2CCc3ccccc3C21` (configuration not stated), with 94% (active); and `COC1OC(CO)C(O)C(NC(=O)[C@H](Cc2ccc(O)cc2)NC(=O)OCc2ccccc2)C1O` (some centres not stated), with -0.5%.
As to `CCCCCCCCCCC/C=N\[N+](C)(C)C`, the growth inhibition was 98.8% (active).
The same measure, in the same setting: then `O=C(O)c1c2c(nc3ccccc13)CCC2`, with 12.2%; and `O=c1cc(-c2ccc(O)cc2)oc2cc(O)cc(O)c12`, with -20.9%; and `CC(=O)Oc1ccc(C2(c3ccc(OC(C)=O)cc3)C(=O)Nc3ccccc32)cc1`, with 20.8%.
On to `OC1CCCCC2CC2C1O` (configuration not stated), for which the growth inhibition was 3.55%.
Same read-out and setting: then `NC(=O)N1CCCC1=O`, with -11.3%; and `O=C1CC2C3CC4(OCCO4)C4C3CC2C14` (configuration not stated), with 2.1%.
The same measure, in the same setting: then `COc1cc(NC(C)CCCN)c2nccc(C)c2c1` (configuration not stated), with -62.5%.
On the same count and under the same terms, next, `O=C1NC(=O)C(c2ccc(C(=O)O)cc2)N1` (configuration not stated): -5.5%.
For the compound `OCc1ccccc1F`, the growth inhibition is -15.1%.
For the compound `NS(=O)(=O)c1ccc(NC(=O)Nc2cccc(Cl)c2)cc1`, the growth inhibition is 46.4%.
In the case of `Cc1ccc(C)c(NC(=O)Oc2ccc(Cl)cc2Cc2ccccc2)c1`, the growth inhibition is 8.2%.
`S=c1[nH]ncn2nc3ccccc3c12`: the growth inhibition is -3.85%.

A short description of a further assay: NCI Yeast Anticancer Drug Screen. Data for the mlh1 rad18 strain (AID 175). The conditions noted are these: S. cerevisiae mlh1 rad18 strain growth inhibition; at 50.0 µM; stronger effect = higher value. In short, it runs like this:
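Compound-treated yeast growth, normalised to vehicle controls. Strain bears defined DNA repair mutations.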
As to `Cc1cc(N=C2C=CC(=O)C=C2)ccc1O`, the growth inhibition was 25.6%.
Still for that read-out and setting: next, `CCCCOc1ccc([N+](=O)[O-])cn1`: 9.15%; `CCCCCCCCCc1ccc(COCCCC)cc1`: 48.8%; `CC(C(=O)C(=O)Nc1ccc(Cl)cc1)C(=O)c1ccc(Cl)cc1` (configuration not stated): -17.3%.
As for `[N-]=[N+]=Nc1ccnc2c(C(F)(F)F)cccc12`, the growth inhibition was -2.45%.
Same read-out and setting: then `CCCC(=O)Oc1ccc2ccccc2c1`, with -33.5%; and `COc1ccc(OC)c2c(Nc3ccc(S(=O)(=O)O)c4cc(S(=O)(=O)O)cc(S(=O)(=O)O)c34)cc(C)nc12`, with 10.9%.
Same read-out and setting: next, `CCOC(=O)c1ccc(NCc2cccc([N+](=O)[O-])c2)cc1`: 31.6%; `Cc1ccc([N+](=O)[O-])cc1Br`: 4%.
On the same count and under the same terms, next, `C#CCOC(=O)C(N)CS` (configuration not stated): -13.7%.
Take `O=C(Nc1ccc(C2=NCCN2)c(O)c1)c1ccc(C(=O)Nc2ccc(C3=NCCN3)c(O)c2)cc1`: the growth inhibition was 28.6%.
For `C1CCCC(N2N=NC3C4CC(C5N=NN(C6CCCCCC6)C45)C32)CC1` (configuration not stated), the growth inhibition was 11.7%.
On the same count and under the same terms, then `CC(CN(C)C)CN1c2ccccc2Sc2ccccc21` (configuration not stated), with 8.35%; and `COc1cc2c(cc1OC)C(=O)C1(CO)COC(=O)C1C2` (configuration not stated), with 5.9%; and `O=[N+]([O-])c1ccc(/C=N/C(/N=C/c2ccc([N+](=O)[O-])cc2)c2ccc([N+](=O)[O-])cc2)cc1`, with 23.9%.
Regarding `Nc1nc(=S)c2[nH]cnc2[nH]1`, the growth inhibition is -125%.
For the compound `Cc1c(C)c2cc(Br)ccc2[nH]c1=O`, the growth inhibition is 2.45%.
Same read-out and setting: next, `Nc1ccccc1SC(CC(=O)c1ccccc1)c1cccc([N+](=O)[O-])c1` (configuration not stated): -13.5%.
Take `COc1cc(/C=N\N=C(/C)c2ccc(C)cc2C)cc(OC)c1OC`: the growth inhibition is 24.6%.
The same measure, in the same setting: next, `COC(=O)CCC(=O)CN1C(=O)c2ccccc2C1=O`: 1.5%; `C[N+](C)(Cc1cccc(Cl)c1)c1nnn[n-]1`: -9.5%.
On the same count and under the same terms, then `COc1ccc(C(=O)/C=C/c2c[nH]c3ccccc23)c(O)c1`, with 22.4%; and `COc1ccccc1/C=N/Nc1ccc([N+](=O)[O-])cc1[N+](=O)[O-]`, with 18.8%; and `O=C(OCc1ccccc1)c1ccccc1`, with 51.9%.
On the same count and under the same terms, then `CCCCCCCCN1COC2CCc3ccccc3C21` (configuration not stated), with 92.3% (active); and `COC1OC(CO)C(O)C(NC(=O)[C@H](Cc2ccc(O)cc2)NC(=O)OCc2ccccc2)C1O` (some centres not stated), with 7.1%.
For `CCCCCCCCCCC/C=N\[N+](C)(C)C`, the growth inhibition is 98.2% (active).
Same read-out and setting: then `O=C(O)c1c2c(nc3ccccc13)CCC2`, with -8.4%; and `O=c1cc(-c2ccc(O)cc2)oc2cc(O)cc(O)c12`, with -14.9%.
`CC(=O)Oc1ccc(C2(c3ccc(OC(C)=O)cc3)C(=O)Nc3ccccc32)cc1`: the growth inhibition is -4.65%.
With `OC1CCCCC2CC2C1O` (configuration not stated), the growth inhibition is -5.65%.
On the same count and under the same terms, next, `NC(=O)N1CCCC1=O`: -20.9%; `O=C1CC2C3CC4(OCCO4)C4C3CC2C14` (configuration not stated): 5.8%; `COc1cc(NC(C)CCCN)c2nccc(C)c2c1` (configuration not stated): -36.9%.
Consider `O=C1NC(=O)C(c2ccc(C(=O)O)cc2)N1` (configuration not stated), for which the growth inhibition was -2.25%.
Still for that read-out and setting: next, `OCc1ccccc1F`: -36.2%; `NS(=O)(=O)c1ccc(NC(=O)Nc2cccc(Cl)c2)cc1`: -11.3%.
As for `Cc1ccc(C)c(NC(=O)Oc2ccc(Cl)cc2Cc2ccccc2)c1`, the growth inhibition was 7.1%.
Regarding `S=c1[nH]ncn2nc3ccccc3c12`, the growth inhibition was 1.7%.
